We go through 103 molecules from PubChem BioAssay AID488857 (Sanford-Burnham Center for Chemical Genomics, 2010).

Among all 1,400 compounds or so, about 560 (40%) were called active.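 How the source made its calls: active means mean inhibition over duplicate tests at 10 µM above 50%; inactive means the rest.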 The set was probably picked from earlier hits. The list shows a part of the results.

This experiment can be described thus: ASC/caspase-1 reporter retest in S. cerevisiae at one dose, specificity check for NALP1 project (AID 488857). As to conditions: S. cerevisiae ASC/Caspase-1, beta-galactosidase luminescence, 24 h; at 10 µM; active compounds read high.
As for `CCCCNC(=O)Nc1cc(C)on1`, the inhibition is 27.1% (inactive). In the case of `CCc1ccc(OCCCC(=O)Nc2cccc(C(=O)O)c2)cc1`, the inhibition was 39.6% (inactive). To `Cc1ccc(/C=N/NC(=O)c2ccc3nc[nH]c3c2)o1` belongs 47.4% (inactive); to `CCCCCCNc1nc(NCc2ccco2)nc(OCC)n1`, 56.7% (active). With `c1ccc(COc2ccc(OCCN3CCCCC3)cc2)cc1`, the inhibition is 39.1% (inactive). `N/C(Cc1ccc(Cl)cc1)=N\OC(=O)C1CCCCC1`: the inhibition is 47.5% (inactive).

Take `CCOC(=O)N1CCN(c2c(NCCOC)c(=O)c2=O)CC1`: the inhibition is 32.5% (inactive). To `COC(=O)/C=C\C(=O)Nc1cccc([N+](=O)[O-])c1` belongs 42.8% (inactive); to `CN(Cc1ccccc1)c1ncnc2c1cnn2-c1ccccc1`, 66.2% (active); to `C#CCOc1c(Br)cc(/C=N/O)cc1OCC`, 17.9% (inactive). To `CCn1ncc(C(=O)Nc2cccc(Cl)c2)c1C` belongs 54.3% (active); to `CCn1c(COc2ccccc2C)nnc1SCC(=O)N1CCN(c2ccccc2)CC1`, 40.5% (inactive). To `CCOC(=O)c1ccc(NC(=O)CC2Sc3ncnn3C2=O)cc1` (stereo not drawn) belongs 64.7% (active); to `CC(=O)c1ccc(S(=O)(=O)N2CCCC2)cc1`, 46.1% (inactive). For `Cc1occc1C(=O)Nc1c(F)c(F)c(F)c(F)c1F`, the inhibition was 38.6% (inactive). `CC(C)(C)c1ccc(COn2c(=O)c(-c3ccco3)[n+]([O-])c3ccccc32)cc1`: the inhibition is 39.7% (inactive). For `CCOC(=O)c1c(/N=C/c2cc(OC)cc([N+](=O)[O-])c2O)sc(C)c1C`, the inhibition was 65.7% (active). To `CCN(CC1COc2ccccc2O1)S(=O)(=O)c1ccc(C)cc1` (stereo not drawn) belongs 43.9% (inactive). For `COc1ccc(Cc2nnc(SC)[nH]c2=O)cc1`, the inhibition is 20.1% (inactive). As for `Cc1csc(NC(=O)CCc2ccc(S(=O)(=O)N3CCOCC3)cc2)n1`, the inhibition is 40.8% (inactive). As to `O=C(Cc1ccc([N+](=O)[O-])cc1)c1ccc(O)cc1O`, the inhibition is 49.1% (inactive). As to `Cc1ccc2c(c1)c1c3n2CCCNC3CCC1` (stereo not drawn), the inhibition was 33% (inactive). Take `OCCn1c(-c2ccc(F)cc2)csc1=Nc1ccccc1`: the inhibition is 46.5% (inactive). Turning to `CCN1CCN(C(=O)N[C@@H](C(=O)N[C@@H]2C(=O)N3[C@@H]2SC(C)(C)[C@@H]3C(=O)O)c2ccccc2)C(=O)C1=O`, the inhibition was 39.1% (inactive). For the molecule `CC1=C(OC(=O)c2ccc(Br)cc2)C(C)(C)C(c2ccccc2)OC1=O` (stereo not drawn), the inhibition was 22% (inactive). Regarding `COc1cc(CNC2CCCCCCC2)cc(Br)c1OCC#N`, the inhibition is 32.9% (inactive). Turning to `CCN(CC)CCN1C(=O)c2ccccc2NC1c1ccc(N(C)C)cc1` (stereo not drawn), the inhibition was 31.9% (inactive). To `Cc1nc(NC(=O)CCc2ccccc2)ccc1Br` belongs 63.3% (active).

Regarding `Cc1ccc(Nc2cc(C)nc(NCc3ccccc3)n2)cc1`, the inhibition is 61.2% (active). As for `O=C(N/N=C/c1cc(Cl)ccc1O)c1ccc(Br)cc1`, the inhibition was 54.1% (active). The same measure for `Cc1ccc(/C(COc2ccccc2O)=N\O)cc1`: 47.8% (inactive); for `CCN1CCN(c2cc3c(cc2F)c(=O)c(C(=O)O)cn3C2CC2)CC1`: 36.3% (inactive). As for `Cc1cc(Cl)c(OCCCn2ccnc2)c(Br)c1`, the inhibition was 64.8% (active). `CCN(c1cccc(C)c1)S(=O)(=O)c1cccc(C(=O)O)c1`: the inhibition was 32.3% (inactive). The same measure for `O=C(NCCCn1ccnc1)c1ccc(Br)o1`: 24.1% (inactive); for `CCOc1ccc(OCCCCn2ccnc2)cc1`: 54.8% (active); for `O=C(Cn1nnc2ccccc21)OCC(=O)c1ccc(Cl)cc1`: 39.8% (inactive).

Take `COC(=O)/C=C/C(=O)Nc1cccc(C(F)(F)F)c1`: the inhibition is 60.1% (active). As for `Cn1c(SCC(=O)NC(c2ccccc2)c2ccccc2)nnc1-c1cccs1`, the inhibition is 35.6% (inactive). Take `O=C(O)[C@@H](c1ccccc1)N1Cc2ccccc2C1=O`: the inhibition is 22.6% (inactive). Consider `CN(C)CCNC=C(C(=O)Nc1ccc(Cl)cc1Cl)C(=O)Nc1ccc(Cl)cc1Cl`, for which the inhibition was 36% (inactive). With `CC1CCCCC1NC(=O)/C(C#N)=C/c1ccccc1F` (stereo not drawn), the inhibition is 74.2% (active). The same measure for `CC(C)CCN(C(=O)Nc1ccccc1)C(C)c1cccs1` (stereo not drawn): 42.2% (inactive). On to `O=C1O/C(=C/c2ccccc2)c2ccccc21`, for which the inhibition was 78.5% (active). The same measure for `Cc1ccsc1/C=N/NC(=O)c1ccco1`: 48.5% (inactive); for `COC(=O)c1ccccc1SC1CC(=O)N(c2cccc(C)c2)C1=O` (stereo not drawn): 37.6% (inactive); for `S=c1[nH]nc(-c2ccco2)n1/N=C/c1cccc(Cl)c1Cl`: 65.7% (active). As to `N#C/C(=C/c1cccs1)c1nc2ccccc2[nH]1`, the inhibition was 98.2% (active).

On to `C=CCNCCOCCSc1ccc(Cl)cc1`, for which the inhibition is 42.4% (inactive).

On to `CC(C)N1CCC2(CC1)N=C(c1ccc3c(c1)OCO3)CC(c1cc(Cl)ccc1O)N2` (stereo not drawn), for which the inhibition was 74.5% (active).

On to `Cc1cccc(C(=O)NNC(=O)CN2C(=O)c3ccccc3C2=O)c1`, for which the inhibition is 32.6% (inactive). To `Cc1ccccc1OCC(=O)Nc1sc2c(c1C#N)CCC2` belongs 35.5% (inactive); to `c1ccc(-c2cccc(-c3ccccn3)n2)nc1`, 97.2% (active). `O=C(NCc1ccc(F)cc1)c1cc(-c2ccco2)on1`: the inhibition was 52.4% (active). As for `CC(=O)c1c(C)oc2c1C(=O)c1ccccc1C2=O`, the inhibition is 74.2% (active). On to `C=CCNc1oc(COc2ccc(C)cc2)nc1C#N`, for which the inhibition is 56.6% (active). On to `Cc1ccc2cc(CN(Cc3ccco3)C(=O)NC3CCCCC3)c(=O)[nH]c2c1C`, for which the inhibition is 42.8% (inactive). Consider `CC1(C)CC(=O)C2=C(C1)OC(N)=C([N+](=O)[O-])C2c1cccs1` (stereo not drawn), for which the inhibition is 39.2% (inactive). `O=C(Nc1nc2c(c(=O)[nH]1)CCCC2)C1CC1`: the inhibition is 31.5% (inactive). With `COc1ccc(N2CCN(CC(=O)NC(=O)NCc3ccco3)CC2)cc1`, the inhibition is 33.3% (inactive).

Turning to `CC(NC(=O)c1ccc(F)cc1)C(=O)NC1=NCCS1` (stereo not drawn), the inhibition was 38.4% (inactive). For the molecule `O=S(=O)(Nc1ccc(Oc2ncccn2)c(Cl)c1)c1ccc(F)cc1`, the inhibition is 32.6% (inactive).

In the case of `CCOC(=O)C(=O)NNc1ccc(Cl)cc1`, the inhibition was 42.9% (inactive). The same measure for `O=C(N/N=C/c1ccc2nccnc2c1)c1ccccc1O`: 36% (inactive); for `Nc1nc(NCc2ccco2)nc(N2CCCCCC2)c1[N+](=O)[O-]`: 62.4% (active); for `Nc1ccc2c(c1)C/C(=C/c1ccco1)C2=O`: 21.8% (inactive). The same measure for `CCCCCCOc1ccc(N2C(=O)CC(N3CCC(C(=O)OCC)CC3)C2=O)cc1` (stereo not drawn): 45.4% (inactive); for `CCC(C)C(=O)N1c2ccccc2C(=C2SC(C(=O)OC)=C(C(=O)OC)S2)C(=S)C1(C)C` (stereo not drawn): 51.8% (active).

Regarding `CC(C)(C#CCN1CCCCC1)OCCOC(c1ccccc1)c1ccccc1`, the inhibition is 30.2% (inactive).

Take `CC(C)NC(=O)c1ccc(COCC(F)(F)F)cc1`: the inhibition was 36.5% (inactive). The same measure for `O=C1C=CC(=O)N1CCNc1ncc(C(F)(F)F)cc1Cl`: 44% (inactive); for `Clc1ccc(CO/N=C2\CCCc3nonc32)c(Cl)c1`: 52.5% (active).

As to `CC1CCCN(CCOCCOc2ccc(Br)cc2Cl)C1` (stereo not drawn), the inhibition is 59.5% (active). In the case of `COC(=O)/C(=N/Nc1ccc(C)cc1)N1CCCc2ccccc21`, the inhibition was 40.6% (inactive). Consider `CCOC(=O)c1c(-c2cccs2)csc1NC(=O)C(C)(C)C`, for which the inhibition was 44.8% (inactive). For `CCOc1ccccc1N1CCN(C(=O)CCCc2nc3ccccc3s2)CC1`, the inhibition was 48.7% (inactive). To `N/C(Cc1ccccc1)=N\OC(=O)c1cccc2ccccc12` belongs 51.2% (active).

For `O=[N+]([O-])c1ccc(O)c2ncccc12`, the inhibition is 99% (active).

`CCOC(=O)c1ccc(NC(=O)CSc2nnc(CNc3ccc(C)cc3)n2C)cc1`: the inhibition is 31.4% (inactive).

`CCCCCCOc1ccc(OC(=O)c2ccncc2)cc1`: the inhibition is 14.7% (inactive).

With `CCOC(=O)c1ccc(NC(=O)c2nccnc2C(=O)O)cc1`, the inhibition is 38.5% (inactive). For `CN(C)CCCN(C(=O)CCS(=O)(=O)c1ccccc1)c1nc2cc3c(cc2s1)OCO3`, the inhibition was 70.2% (active). With `Cc1ccc2occ(C(=O)c3ccco3)c(=O)c2c1`, the inhibition was 84% (active).

Consider `O=C(c1cccc([N+](=O)[O-])c1)n1nc(-c2ccccc2)nc1NCc1ccccc1`, for which the inhibition was 49.2% (inactive). Take `COc1ccnc(N2CCN(c3ccccc3)CC2)c1C#N`: the inhibition is 56.4% (active). Consider `Cc1sc(-c2ccncc2)nc1OC(=O)c1ccccc1`, for which the inhibition was 36.9% (inactive). For `S=C(NC1CCCCC1)NN(c1ccccc1)c1ccccc1`, the inhibition was 53.4% (active). On to `O=C(CN1C(=O)C2C3C=CC(C3)C2C1=O)NCCc1ccccc1` (stereo not drawn), for which the inhibition is 23.8% (inactive). In the case of `CCOC(=O)c1c(C)n(C)c2ccc(OC)c(NC(=O)CN3CCN(C4CCCCC4)CC3)c12`, the inhibition was 21.6% (inactive). As for `Nc1nc(-c2ccco2)nn1S(=O)(=O)c1ccccc1`, the inhibition is 21.7% (inactive).

Take `COc1ccc(/C=C2\COc3ccccc3C2=O)cc1OC`: the inhibition was 81.6% (active). `CC1CC1C(=O)Nc1nc(-c2ccccc2)cs1` (stereo not drawn): the inhibition was 68.5% (active). The same measure for `O=C(/C=C/c1ccc(F)cc1)NCCc1ccc2c(c1)OCCO2`: 61.6% (active). Consider `N#Cc1ccc(Oc2nc(Nc3ccc(F)cc3)nc(N3CCCC3)n2)cc1`, for which the inhibition was 37.5% (inactive). To `CN(C)C(CNC(=O)CCCOc1ccccc1)c1ccco1` (stereo not drawn) belongs 39.1% (inactive). The same measure for `COc1ccc(CNCCSc2nnnn2C)cc1OC`: 40.2% (inactive); for `COC(=O)c1ccccc1SC1CC(=O)N(c2ccccc2)C1=O` (stereo not drawn): 49.2% (inactive). `O=C1c2cccc(O)c2C(=O)c2c(O)cccc21`: the inhibition was 59.5% (active). Consider `O=C(COC(=O)CCSc1ccccc1)NCc1ccccc1Cl`, for which the inhibition was 29.2% (inactive). For `COc1ccccc1-c1nnc2sc(COc3ccc(Cl)cc3)nn12`, the inhibition is 56.9% (active). To `CC(C)CN=C(NS(=O)(=O)c1ccccc1)C(Cl)(Cl)Cl` belongs 51.1% (active); to `CN(C)CCN(C(=O)/C=C/c1cccs1)c1nc2ccc(F)cc2s1`, 72% (active). As for `CC(C)CC(=O)c1c[nH]c(C(=O)NCc2cccs2)c1`, the inhibition was 38.2% (inactive).

As usually defined, the inhibition is how much of the control response was suppressed.
